Structures are written as SMILES. Inconclusive results are not listed. Entries that show only a call come without a potency. Activity calls are given as the source filed them. Calls come from the whole dose curve.

This assay can be described thus: Confirmatory qHTS for Vero E6 cytotoxicity: counterscreen for inhibitors of SARS-S pseudo-typed particle cell entry. Particulars: cell viability; series mostly up to 57.1 µM. On the technique in general: Quantitative high-throughput screening tests each substance at several concentrations.
For `CCCCc1oc2ccccc2c1C(=O)c1cc(I)c(OCCN(CC)CC)c(I)c1`, the Potency result is “inactive”.

For `CC(C)C[C@H](NC(=O)[C@H](CCc1ccccc1)NC(=O)CN1CCOCC1)C(=O)N[C@@H](Cc1ccccc1)C(=O)N[C@@H](CC(C)C)C(=O)[C@@]1(C)CO1`, the Potency is 0.681 µM (active).

For `Nc1ccn([C@@H]2O[C@H](CO)[C@@H](O)C2(F)F)c(=O)n1`, the Potency result was “inactive”.

Regarding `OCCN1CCN(CC/C=C2/c3ccccc3Sc3ccc(C(F)(F)F)cc32)CC1`, the Potency entry was “inactive”.

On to `CC[C@@]1(O)C(=O)OCc2c1cc1n(c2=O)Cc2cc3c([N+](=O)[O-])cccc3nc2-1`, for which the Potency was 3.93 µM (active).

For the molecule `CN1CCC(=C2c3ccccc3CCc3sccc32)CC1`, the Potency entry is “inactive”.

For `CC(C)OC(=O)[C@H](C)N[P@](=O)(CO[C@H](C)Cn1cnc2c(N)ncnc21)Oc1ccccc1`, the Potency result was “inactive”.

In the case of `CN(C/C=C/c1ccccc1)Cc1cccc2ccccc12`, the Potency entry is “inactive”.

`C[C@H]1[C@H](OC(=O)CCC(=O)O)O[C@@H]2O[C@@]3(C)CC[C@H]4[C@H](C)CC[C@@H]1[C@@]24OO3`: the Potency entry is “inactive”.

Take `CC[C@@]1(O)C(=O)OCc2c1cc1n(c2=O)Cc2c-1nc1ccccc1c2/C=N/OC(C)(C)C`: the Potency was 17.1 µM (active).

Consider `CCCCCCCCCCCCCC[n+]1ccc(C)cc1`, for which the Potency was 4.29 µM (active).

Take `CC(CN(C)C)CN1c2ccccc2CCc2ccccc21` (stereo not given): the Potency result was “inactive”.

As to `COc1cc(N)c(Cl)cc1C(=O)NC1CCN(CCCOc2ccc(F)cc2)CC1OC` (stereo not given), the Potency entry was “inactive”.

Consider `O=C1CCc2ccc(OCCCCN3CCN(c4cccc(Cl)c4Cl)CC3)cc2N1`, for which the Potency entry was “inactive”.

In the case of `CCC(C)(C)C(=O)O[C@H]1C[C@@H](C)C=C2C=C[C@H](C)[C@H](CC[C@@H]3C[C@@H](O)CC(=O)O3)[C@H]21`, the Potency is 5.41 µM (active).
